{
  "source": "PubChem BioAssay AID651812",
  "about": "(National Center for Advancing Translational Sciences (NCATS), 2012)",
  "note": "In all, about 2,100 compounds went through this assay and about 650 (31%) were called active. Inconclusive results (about 16%) are left out. Calls follow the shape of the dose curve; as a rule, active = well fitted inhibition curve with a large enough effect; inconclusive = small, poorly fitted or top-dose-only effect; inactive = flat fitted curve, though single readings scatter. The list shows a part of the results. Potency is read from the fitted curve at half-maximal effect.",
  "data": [
    {"assay": "qHTS for inhibitors of Vif-A3G interactions: Cherry picks; also: nearly all actives have a fitted effect of over 80% in size; as to activity, negative = fluorescence increase: % of control where 0% means no effect", "settings": "HeLa A3G-eYFP + Vif (tagged APOBEC3G with the HIV-1 protein that degrades it), 24 h; Potency: eYFP fluorescence increase; series mostly up to 36.9 µM; activity, negative = fluorescence increase: at the top concentration", "source_text": "The recent discovery and characterization of host restriction factors, which provide a potent defense to invading retroviruses, has provided new targets for antiviral drug development. APOBEC3G (A3G) and APOBEC3F (A3F) are potent cytidine deaminases that block HIV-1 replication; HIV-1 expresses the Vif protein, which counteracts A3G and A3F by binding to them and inducing their proteasomal degradation. The Vif-A3G and Vif-A3F interactions provide two potential targets for development of small molecules which can interfere with the ability of Vif to degrade A3G or A3F. […] To identify inhibitors that can interfere with Vif mediated degradation of A3G and A3F, we have developed Hela cell lines that stably express A3G or A3F tagged with eYFP at the C-terminal end (A3G-eYFP or A3F-eYFP, respectively) and Vif. In the absence of an inhibitor, Vif induces degradation of A3G-eYFP and A3F-eYFP, and the cells are not fluorescent. In the presence of an inhibitor, it is expected that Vif will be unable to degrade A3G-eYFP and/or A3F-eYFP, resulting in an increase in yellow fluorescence. In this assay, Vif A3G was screened against the cherry picks ordered from the MLSMR. NIH Chemical Genomics Center [NCGC] NIH Molecular Libraries Probe Centers Network [MLPCN] MLPCN Grant: MH093245 Assay Submitter (PI): Vinay Pathak, National Cancer Institute\nA3G-Vif cells were harvested from T225 flask and resuspended in phenol free OPTI-MEM medium with 5% FBS. Then 5 uL of 140,000 cells/mL resuspended cells was dispensed into each well of low base Aurora COC 1,536-well plates (black walled, clear bottom) using a Multidrop Combi dispenser. After overnight culture at 37 deg C with 5% CO2, a total of 23 nL of compounds at 5 selected concentrations from the NPC or positive control (2 mM stock of MG132) in DMSO was transferred to each well of the assay plate using a pintool (Kalypsys, San Diego, CA), and the plates were further incubated at 37 deg C with 5% CO2 for 24 hours. After that, the plates were measured on Acumen Explorer (TTP Lab Tech). The fluorescence was detected by 488 nm/Ex and […].", "values": [
      {"smiles": "CN1C(=O)C(=Cc2ccc(N3CCOCC3)o2)C(=O)N(C)C1=O", "Potency": "23.1 µM (active)"},
      {"smiles": "Cc1ccc(CNC(=O)c2ccccc2NC(=O)c2nsc3ccccc23)cc1", "Potency": "20.6 µM (active)"},
      {"smiles": "CC(C)CCCn1c(O)c(/C=C2/C=CC=N2)c(=O)[nH]c1=O", "Potency": "23.1 µM (active)"},
      {"smiles": "NC(=Nc1ccccc1)NN=Cc1c[nH]c2ccccc12", "activity, negative = fluorescence increase": "-1.44% (inactive)"},
      {"smiles": "CN1C(=O)/C(=C/c2ccc(N3CCCCCC3)o2)C(=O)NC1=S", "Potency": "15.8 µM (active)"},
      {"smiles": "COc1ccc(-c2ccc(OC)c(OC)c2OC)cc1", "activity, negative = fluorescence increase": "-11.7% (inactive)"},
      {"smiles": "CC(C)c1ccc(N2C(=O)NC(=O)/C(=C\\C=C\\c3ccco3)C2=O)cc1", "Potency": "17.7 µM (active)"},
      {"smiles": "Cc1cccc(-n2c(O)c(/C=C/C=Nc3ccccc3)c(=O)[nH]c2=O)c1", "Potency": "5.17 µM (active)"},
      {"smiles": "O=C1/C(=C/c2ccc3c(c2)OCO3)SC(=S)N1CCC(=O)N(CCO)c1ccccc1", "Potency": "23.1 µM (active)"},
      {"smiles": "CN(C)c1ccc(/C=C/C=C2/C(=O)NC(=O)N(c3ccccc3)C2=O)cc1", "Potency": "23.1 µM (active)"},
      {"smiles": "CC(C)c1ccc(N2C(=O)NC(=O)/C(=C/C=C/c3ccco3)C2=O)cc1", "Potency": "17.7 µM (active)"},
      {"smiles": "C=C1C(=O)OC2C1CCC(C)C1(O)C=CC(=O)C21C", "note": "(stereo not drawn)", "activity, negative = fluorescence increase": "0.263% (inactive)"},
      {"smiles": "COc1ccc(-n2cnc3cc(C(=O)N4CCC5(CC4)OCCO5)ccc32)cc1", "activity, negative = fluorescence increase": "3.42% (inactive)"},
      {"smiles": "CC/C(=N\\NC(=O)c1ccccc1O)c1c(O)n(Cc2ccccc2)c(=O)[nH]c1=O", "Potency": "20.6 µM (active)"},
      {"smiles": "C=CCn1c(O)c(C(C)=Nc2ccc(N(CC)CC)cc2)c(=O)[nH]c1=O", "activity, negative = fluorescence increase": "-6.28% (inactive)"},
      {"smiles": "CCN(CC)c1ccc(N=Cc2c(O)n(Cc3ccccc3)c(=O)[nH]c2=O)cc1", "Potency": "7.31 µM (active)"},
      {"smiles": "COc1ccc(-n2c(/C=C/c3ccc(O)c(OC)c3)nc3ccccc3c2=O)cc1", "Potency": "23.1 µM (active)"},
      {"smiles": "Cc1cc(/C=C2\\C(=O)NC(=O)N(c3ccc(Br)cc3)C2=O)c(C)n1C", "activity, negative = fluorescence increase": "-0.904% (inactive)"},
      {"smiles": "CCCCNC(=O)/C(C#N)=c1\\s/c(=C\\c2ccccc2OC(F)F)c(=O)n1CCCOC", "Potency": "16.4 µM (active)"},
      {"smiles": "O=[N+]([O-])c1ccc(N2CCOCC2)c2c1no[n+]2[O-]", "activity, negative = fluorescence increase": "-16.4% (inactive)"},
      {"smiles": "CN1CCN(c2ccc(/C=C3\\C(=O)NC(=S)N(c4cccc(Br)c4)C3=O)o2)CC1", "Potency": "18.4 µM (active)"},
      {"smiles": "O=c1nc(/C=C/c2ccc(Cl)cc2Cl)cc(C(F)(F)F)[nH]1", "activity, negative = fluorescence increase": "-0.355% (inactive)"},
      {"smiles": "Cc1cccc(N2C(=O)NC(=O)/C(=C\\C=C\\c3ccco3)C2=O)c1", "activity, negative = fluorescence increase": "-12.9% (inactive)"},
      {"smiles": "COCCNC(=O)c1c(NC(=O)c2ccc(Br)o2)n(Cc2ccccc2)c2nc3ccccc3nc12", "Potency": "20.6 µM (active)"},
      {"smiles": "CN1C(=O)C(=Cc2ccc(N3CCCCC3)o2)C(=O)N(C)C1=S", "Potency": "7.31 µM (active)"},
      {"smiles": "CCN1C(=O)/C(=C/c2ccc(N(CC)CC)cc2OC)C(=O)NC1=S", "activity, negative = fluorescence increase": "-8.27% [at 46.1 µM] (inactive)"},
      {"smiles": "O=C1CN=C(c2cccc(Br)c2)c2cc(Br)ccc2N1", "activity, negative = fluorescence increase": "-0.913% (inactive)"},
      {"smiles": "CC(=O)O[C@@]12CO[C@@H]1C[C@H](OC1OCC(O)C(O)C1O)[C@@]1(C)C(=O)[C@H](O)C3=C(C)[C@@H](OC(=O)[C@H](O)[C@@H](NC(=O)c4ccccc4)c4ccccc4)C[C@@](O)([C@@H](OC(=O)c4ccccc4)C12)C3(C)C", "note": "(stereo partly drawn)", "activity, negative = fluorescence increase": "-10.3% (inactive)"},
      {"smiles": "CN1/C(=C\\C=C2C(=O)NC(=O)NC2=O)C(C)(C)c2ccccc21", "Potency": "4.61 µM (active)"},
      {"smiles": "Cc1cc(N(CCCl)CCCl)ccc1C=Cc1ccncn1", "Potency": "23.1 µM (active)"},
      {"smiles": "O=C1NC(=O)N(c2ccc3c(c2)OCO3)C(=O)/C1=C\\c1ccc(N2CCCCC2)o1", "Potency": "20.6 µM (active)"},
      {"smiles": "O=c1[nH]c(CN2CC=C(c3ccccc3)CC2)nc2scc(-c3ccccc3)c12", "Potency": "23.1 µM (active)"},
      {"smiles": "C/C(=C\\c1ccc(N(C)C)cc1)[N+](=O)[O-]", "activity, negative = fluorescence increase": "0.666% (inactive)"},
      {"smiles": "CCC(C)N1C(=O)/C(=C\\c2ccc(N3CCCCCC3)cc2)C(=O)NC1=S", "note": "(stereo not drawn)", "activity, negative = fluorescence increase": "-23.4% [at 46.1 µM] (inactive)"},
      {"smiles": "CN(C)c1ccc(C(=O)c2ccc(N(C)C)cc2)cc1", "activity, negative = fluorescence increase": "-0.231% (inactive)"},
      {"smiles": "Cc1cc(C)cc(N2C(=O)NC(=O)/C(=C\\C=C\\c3ccco3)C2=O)c1", "activity, negative = fluorescence increase": "-22.3% (inactive)"},
      {"smiles": "CC(=O)OC1C2(CC3N4C(=O)C5(CO)SSC4(CC31O)C(=O)N5C)OC(C)C(C)(C)C2=O", "note": "(stereo not drawn)", "activity, negative = fluorescence increase": "-3.88% (inactive)"},
      {"smiles": "CN1C(=O)C(=Cc2ccc(N3CCOCC3)o2)C(=O)N(C)C1=S", "Potency": "20.6 µM (active)"},
      {"smiles": "O=C1NC(=O)N(c2ccc3c(c2)OCO3)C(=O)/C1=C/c1ccc(N2CCCCC2)o1", "Potency": "23.1 µM (active)"},
      {"smiles": "Cc1ccccc1-n1c(/C=C/c2ccc(N(C)C)cc2)nc2ccccc2c1=O", "Potency": "5.8 µM (active)"},
      {"smiles": "Cc1cc(N2CCCC2)ccc1C=C(C#N)C#N", "Potency": "7.31 µM (active)"},
      {"smiles": "O=C1NC(=S)SC1=Cc1ccc(N(CCCl)CCCl)cc1", "Potency": "15.8 µM (active)"},
      {"smiles": "COCCCNC(=O)c1c(NC(=O)c2ccco2)n(Cc2ccccc2)c2nc3ccccc3nc12", "activity, negative = fluorescence increase": "0.679% (inactive)"},
      {"smiles": "CCN(CC)c1ccc(C=C2C(=O)N(C)C(=S)N(C)C2=O)o1", "Potency": "14 µM (active)"},
      {"smiles": "Cc1cccc(-n2c(/C=C/c3ccc([N+](=O)[O-])o3)nc3ccccc3c2=O)c1", "Potency": "3.66 µM (active)"},
      {"smiles": "N#CC1=C(N)Oc2c(c(=O)sc3ccccc23)C1c1cccnc1", "note": "(stereo not drawn)", "activity, negative = fluorescence increase": "-9.63% (inactive)"},
      {"smiles": "CN1C(=O)/C(=C\\c2ccc(N3CCCCC3)o2)C(=O)NC1=S", "Potency": "17.7 µM (active)"},
      {"smiles": "Nc1ccc2c3c(cccc13)-c1ccccc1-2", "Potency": "4.11 µM (active)"},
      {"smiles": "CCN(CC)c1ccc(N=Cc2c(O)n(CCC3=CCCCC3)c(=O)[nH]c2=O)cc1", "Potency": "3.66 µM (active)"},
      {"smiles": "O=Cc1c(C(=O)O)n(Cc2ccc(Cl)cc2)c2ccccc12", "Potency": "20.6 µM (active)"},
      {"smiles": "Cc1cccc(CN2CCCC(C(=O)c3cccc(OC(C)C)c3)C2)n1", "note": "(stereo not drawn)", "activity, negative = fluorescence increase": "-4.3% [at 46.1 µM] (inactive)"},
      {"smiles": "COC(=O)C1=C(C)N(Cc2ccco2)C(=O)/C1=C\\c1ccc(N(C)C)cc1", "Potency": "13 µM (active)"},
      {"smiles": "COc1cc2c(cc1O)[C@@H]1Cc3ccc(OC)c(O)c3CN1CC2", "activity, negative = fluorescence increase": "-7.77% (inactive)"},
      {"smiles": "CCS(=O)(=O)N1N=C(c2cccc(NS(C)(=O)=O)c2)CC1c1ccccc1", "note": "(stereo not drawn)", "Potency": "18.4 µM (active)"},
      {"smiles": "COCCCn1c(=O)/c(=C\\c2ccccc2OC(F)F)s/c1=C(/C#N)C(=O)NCCOC", "Potency": "20.6 µM (active)"},
      {"smiles": "CCN(CC)c1ccc(/C=C2\\C(=O)NC(=S)N(C)C2=O)o1", "Potency": "12.5 µM (active)"},
      {"smiles": "O=c1c2ccccc2nc(/C=C/c2ccc([N+](=O)[O-])o2)n1-c1ccc(O)cc1", "Potency": "15.8 µM (active)"},
      {"smiles": "CCCCn1c(O)c(C(=O)/C=C/c2c[nH]c3ccccc23)c(=O)[nH]c1=O", "Potency": "15.8 µM (active)"},
      {"smiles": "CC1=CC(=Cc2sc3ccccc3[n+]2C)C=C(C)O1", "Potency": "6.51 µM (active)"},
      {"smiles": "CCN(CC)c1ccc(/C=C2\\C(=O)NC(=S)N(c3ccc(OC)cc3OC)C2=O)o1", "Potency": "16.4 µM (active)"},
      {"smiles": "O=c1c2ccccc2nc(/C=C/c2ccccc2O)n1-c1ccc(Br)cc1", "Potency": "20.6 µM (active)"},
      {"smiles": "Cc1c2ccncc2c(C)c2c1[nH]c1ccccc12", "Potency": "14.6 µM (active)"},
      {"smiles": "Cc1cccc(-n2c(/C=C/c3c(C)[nH]c4ccccc34)nc3ccccc3c2=O)c1", "Potency": "16.4 µM (active)"}
    ]}
  ]
}
